This note sets out measurements from PubChem BioAssay.

A short description of assay [1]: inhibitors of TNFa-induced NFkB p65 translocation, primary screen, imaging, HUVEC, MLSMR starter and 10KST1 sets (AID 438).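 Further: compound added about 3h40 before a 20 min TNFalpha stimulation.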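 On inhibition: signal is the nuclear over cytoplasmic p65 intensity ratio per well.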 The settings on record: HUVEC TNFa-induced p65 nuclear translocation; cell count: measured here: nuclei count (cytotoxicity indicator), at 2.08 µM; inhibition: at 2 µM, stronger effect = higher value, 0% TNFa-plus-vehicle, 100% no-TNFa wells.
Assay [2] in a line: reduction of polyQ htt aggregates in cells – imaging, exon1htt(103Q)mCFP cells, high-content imaging, primary screen (AID 483;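 active means visual image review flags a hit and inhibition of aggregation exceeds 20%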;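 further: compound exposure lasted 3 days before fixation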;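 on nuclei count: percent of the per-plate median nuclei count of sample wells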). Conditions: exon1htt(103Q)mCFP cell line, aggregate imaging, at 2 µM; inhibition of aggregation: stronger effect = higher value; nuclei count: measured here: cell count, toxicity.
Assay [3] in a line: endothelial E-selectin expression blockers – imaging, HUVEC, immunofluorescence, MLSMR starter and 10KST1 sets, primary screen (AID 487;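 active means visually confirmed hit in the image check and inhibition above 20%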;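 on inhibition: signal is fraction of cell area covered by stained E-selectin grains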;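 on nuclei count: 100% = median nuclei count of all wells on the same plate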). Conditions: HUVEC TNFalpha-induced E-selectin immunofluorescence imaging, at 2 µM; inhibition: stronger effect = higher value; nuclei count: measured here: cell number, toxicity.
For assay [4], the target named is Voltage-gated potassium channel subunit beta-2 (Rattus norvegicus) (UniProt P62483). The assay is described as follows: inhibitors of rat Kvbeta2 reductase activity – biochemical, NADPH fluorescence, primary screen (AID 622;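 active means fluorescence slope higher than the sample average by over 3 SD, cut at about -0.22 in these data, passing the limit was not always enough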;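 further: slope of raw intensity against log time taken from 70 to 1610 s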). The settings on record: recombinant KvBeta, 4-cyanobenzaldehyde reduction, at 10 µM, stronger effect = higher value.
Voltage-gated potassium channel subunit beta-2 (Rattus norvegicus), sequence (P62483 whole entry, looked up): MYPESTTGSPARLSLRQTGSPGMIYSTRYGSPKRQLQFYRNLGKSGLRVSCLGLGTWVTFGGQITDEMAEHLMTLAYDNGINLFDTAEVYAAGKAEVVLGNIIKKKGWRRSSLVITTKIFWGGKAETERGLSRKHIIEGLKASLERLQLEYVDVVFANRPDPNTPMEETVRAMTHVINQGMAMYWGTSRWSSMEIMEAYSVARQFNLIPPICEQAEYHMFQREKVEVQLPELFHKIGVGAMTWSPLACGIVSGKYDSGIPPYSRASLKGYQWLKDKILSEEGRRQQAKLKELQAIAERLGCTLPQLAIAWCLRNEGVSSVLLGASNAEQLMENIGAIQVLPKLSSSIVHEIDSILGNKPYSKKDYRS
For assay [5] the target is unchanged. Description: enhancers of rat Kvbeta2 NADPH turnover – biochemical, NADPH fluorescence, primary screen (AID 623;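 active means NADPH fluorescence slope more negative than the mean of all samples by about 3 SD, 99.7% confidence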;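 further: fluorescence intensity change per second fitted from 20 to 320 s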). The settings on record: Recombinant KvBeta, NADPH fluorescence decrease slope, 10 min; at 10 µM; stronger effect = lower value.
For assay [6], the target named is Alpha-2C adrenergic receptor (Homo sapiens) (UniProt P18825). Description: compounds altering alpha2C-coupled GIRK flux – cell-based, HEK293 alpha2C/GIRK1/2, thallium flux, primary screen (AID 624;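 active means fluorescence slope after compound addition differing from the mean of all screened samples at 99.7% confidence, in either direction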;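 further: slope of fluorescence ratio to pre-addition baseline per second over 15 to 24 s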). Conditions: thallium flux BTC fluorescence, at 10 µM, actives lie on both sides.
Alpha-2C adrenergic receptor (Homo sapiens), sequence (P18825 whole entry, looked up): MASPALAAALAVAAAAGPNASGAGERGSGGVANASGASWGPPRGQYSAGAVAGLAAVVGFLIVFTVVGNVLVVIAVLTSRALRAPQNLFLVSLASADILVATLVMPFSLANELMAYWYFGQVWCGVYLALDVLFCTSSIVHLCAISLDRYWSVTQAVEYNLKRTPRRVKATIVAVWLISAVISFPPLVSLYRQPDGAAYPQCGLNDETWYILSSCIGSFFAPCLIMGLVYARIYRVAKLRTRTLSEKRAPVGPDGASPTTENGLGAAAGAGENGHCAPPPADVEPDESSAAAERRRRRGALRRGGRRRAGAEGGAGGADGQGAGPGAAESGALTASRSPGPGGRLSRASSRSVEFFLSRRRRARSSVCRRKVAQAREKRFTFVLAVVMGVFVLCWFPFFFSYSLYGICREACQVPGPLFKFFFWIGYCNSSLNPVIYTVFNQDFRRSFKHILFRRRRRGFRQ
The nature of assay [7]: blockers of RIG-like receptor reporter activation – cell-based, Sendai virus stimulus, luciferase, 10K MLSCN set, TLR/RLR signaling modifier project, primary screen (AID 602276;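 active means inhibition at or above 50% at 10 µM; inactive means inhibition below 50%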;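 further: firefly luciferase from ISG56 promoter only with Renilla not read in this screen; 0% = Sendai virus plus DMSO and 100% = medium plus DMSO without virus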). The settings on record: HEK293 RL24 IRF3 luciferase reporter, at 10 µM, stronger effect = higher value.
Assay [8] in a line: TLR3 IRF3 reporter activation blockers – cell-based, poly I:C stimulus, luciferase, 10K MLSCN set, primary screen (AID 602277;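 active means inhibition of the reporter signal at or above 50%; inactive means inhibition below 50%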). The settings on record: HEK293-TLR3 RL24 IRF3 luciferase reporter, at 10 µM, stronger effect = higher value. On the technique in general: A reporter such as luciferase makes a cellular process visible.

Active and inactive are the calls of the source.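 How the source made its calls, unless noted: active means inhibition above 20% together with a positive visual image hit; inconclusive means visual image hit but inhibition not above 20%; inactive means no visual image hit.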

By inhibition is commonly meant the change of the read-out against control, counted positive when it falls. Regarding `CC(=O)Nc1ccccc1OCc1nnc(-c2cccs2)o1`, the cell count in assay [1] is 392. For the same compound, the inhibition was 4.8% (inactive) in assay [1], -266% (inactive) in assay [3], -27% (inactive) in assay [7] and -28.6% (inactive) in assay [8]. In assay [2], the inhibition of aggregation is -8.8% (inactive). Moreover, the nuclei count was determined as 92.5% in assay [2] and 104% in assay [3]. Moreover, in assay [4], the fluorescence slope is -0.612 (inactive). The NADPH fluorescence slope in assay [5] is 2e-06 (inactive). In addition, in assay [6], the slope is 0.00944 (inactive).

For the compound `CC(=O)N1CCN(c2ccc(NC(=O)c3ccc(C(C)(C)C)cc3)cc2)CC1`, the cell count in assay [1] was 816. Also, the inhibition in assay [1] is 7.3% (inactive); in assay [3], -186% (inactive); in assay [7], -19.2% (inactive); in assay [8] it was -42.5% (inactive). In addition, in assay [2], the inhibition of aggregation was -7.5% (inactive). Moreover, the nuclei count in assay [2] stood at 97.8%; in assay [3], 135%. Also, the fluorescence slope in assay [4] was -0.494 (inactive). The NADPH fluorescence slope in assay [5] is -4e-05 (inactive). The slope in assay [6] is 0.00554 (inactive).

In the case of `CC1CCCN(c2ccc(C(=O)NCc3cccs3)cn2)C1` (centres undefined), the cell count in assay [1] was 632. In addition, the inhibition in assay [1] was -14.3% (inactive); in assay [3] it was -67.5% (inactive); in assay [7] it was -37.8% (inactive); in assay [8] it was -71.3% (inactive). Further, the inhibition of aggregation in assay [2] is -22.9% (inactive). The nuclei count in assay [2] came out at 112%; in assay [3], 139%. Also, the fluorescence slope in assay [4] is -0.614 (inactive). In addition, the NADPH fluorescence slope in assay [5] is -6.9e-06 (inactive). Moreover, in assay [6], the slope is 0.00612 (inactive).

In the case of `Cc1ccc(S(=O)(=O)Cn2nnnc2CN(Cc2ccco2)Cc2cccs2)cc1`, the cell count in assay [1] came out at 324. Further, the inhibition in assay [1] was -1.6% (inactive); in assay [3], -85.1% (inactive); in assay [7], 7.14% (inactive); in assay [8], 6.8% (inactive). For the same compound, the inhibition of aggregation in assay [2] is 6.8% (inactive). For the same compound, the nuclei count was found to be 108% in assay [2] and 133% in assay [3]. Also, the fluorescence slope in assay [4] is -0.594 (inactive). Moreover, in assay [5], the NADPH fluorescence slope is -4.2e-05 (inactive). Further, in assay [6], the slope is 0.00355 (inactive).

For `CC(CN1CCCCC1)OC(=O)c1ccc2c(c1)OCO2` (centres undefined), in assay [1], the cell count is 639. In addition, the inhibition in assay [1] was 4.9% (inactive); in assay [3], -45.9% (inactive); in assay [7], 6.1% (inactive); in assay [8] it was -0.512% (inactive). Further, the inhibition of aggregation in assay [2] was 27.4% (inactive). Moreover, the nuclei count in assay [2] was determined as 70.8%; in assay [3] it was 103%. Moreover, in assay [4], the fluorescence slope was -0.586 (inactive). In addition, the NADPH fluorescence slope in assay [5] was -3.4e-05 (inactive). Further, the slope in assay [6] is 0.00425 (inactive).

Regarding `COc1ccc(-c2cc(N3CCCC3)n3ncnc3n2)cc1`, the cell count in assay [1] came to 640. The inhibition in assay [1] is 11.9% (inactive); in assay [3], -3.2% (inactive); in assay [7], -11.3% (inactive); in assay [8], -11.7% (inactive). Besides, the inhibition of aggregation in assay [2] was 7.3% (inactive). Besides, the nuclei count was 118% in assay [2] and 102% in assay [3]. The fluorescence slope in assay [4] is -0.473 (inactive). Moreover, the NADPH fluorescence slope in assay [5] was -2.2e-05 (inactive). Further, the slope in assay [6] was 0.00575 (inactive).

Turning to `Cc1cc(C(=O)Nc2sc3c(c2C#N)CCCCC3)cs1`, the cell count in assay [1] turned out to be 651. Besides, the inhibition in assay [1] is 6% (inactive); in assay [3], -7.5% (inactive); in assay [7], -33.9% (inactive); in assay [8], -119% (inactive). Moreover, the inhibition of aggregation in assay [2] is -8.1% (inactive). Moreover, the nuclei count in assay [2] is 107%; in assay [3], 100%. Further, the fluorescence slope in assay [4] is -0.581 (inactive). Moreover, in assay [5], the NADPH fluorescence slope was -1.2e-05 (inactive). In addition, the slope in assay [6] is 0.00236 (inactive).

As for `CCCCOC(=O)c1cccc(NC(=O)CC)c1`, the cell count in assay [1] stood at 667. Moreover, the inhibition in assay [1] was -22.3% (inactive); in assay [3], 16.4% (inactive); in assay [7] it was -34.7% (inactive); in assay [8] it was -123% (inactive). In assay [2], the inhibition of aggregation is -8.8% (inactive). Besides, the values for the nuclei count in assay [2] and in assay [3] were 97.1% and 110%, respectively. The fluorescence slope in assay [4] was -0.557 (inactive). Moreover, the NADPH fluorescence slope in assay [5] was 4e-05 (inactive). In addition, the slope in assay [6] is 0.00523 (inactive).

Take `O=S(=O)(c1cccc(S(=O)(=O)N2CCC(N3CCCCC3)CC2)c1)N1CCOCC1`: the cell count in assay [1] was 725. Besides, the inhibition in assay [1] was -4.8% (inactive); in assay [3], -3.7% (inactive); in assay [7], 7.24% (inactive); in assay [8], 28.4% (inactive). Besides, in assay [2], the inhibition of aggregation was -6.3% (inactive). Also, the nuclei count in assay [2] was 123%; in assay [3] it was 106%. The fluorescence slope in assay [4] was -0.469 (inactive). In addition, the NADPH fluorescence slope in assay [5] is -1.3e-06 (inactive). Further, the slope in assay [6] was 0.00684 (inactive).

Consider `O=C(CSc1nc2cc(Cl)ccc2s1)N1CCN(C(=O)c2ccco2)CC1`, for which the cell count in assay [1] came to 725. Also, the inhibition in assay [1] is 2.4% (inactive); in assay [3], -126% (inactive); in assay [7], 21.6% (inactive); in assay [8] it was 27.6% (inactive). In addition, the inhibition of aggregation in assay [2] was 15.7% (inactive). For the same compound, the nuclei count in assay [2] was 97.9%; in assay [3], 141%. Besides, the fluorescence slope in assay [4] is -0.482 (inactive). Further, the NADPH fluorescence slope in assay [5] is -5.8e-05 (inactive). In addition, the slope in assay [6] was 0.00555 (inactive).

Turning to `COc1ccccc1N1CCN(Cc2nnnn2CCc2ccccc2)CC1`, the cell count in assay [1] was found to be 497. Further, the inhibition in assay [1] was -3.1% (inactive); in assay [3], -42.8% (inactive); in assay [7], -6.87% (inactive); in assay [8], 0.354% (inactive). Moreover, the inhibition of aggregation in assay [2] is 2% (inactive). For the same compound, the figures for the nuclei count in assay [2] and in assay [3] were 99.9% and 92%, respectively. Moreover, the fluorescence slope in assay [4] was -0.565 (inactive). Besides, in assay [5], the NADPH fluorescence slope was 8e-05 (inactive). The slope in assay [6] is 0.00514 (inactive).

As for `COc1ccc(-c2nnc(SCC(=O)Nc3cc(C)on3)n2C)cc1OC`, in assay [1], the cell count stood at 364. Besides, the inhibition in assay [1] is 2.6% (inactive); in assay [3] it was -12.1% (inactive); in assay [7], -4.06% (inactive); in assay [8] it was 25% (inactive). Moreover, in assay [2], the inhibition of aggregation was -9.8% (inactive). In addition, the nuclei count in assay [2] stood at 87.3%; in assay [3], 108%. Also, the fluorescence slope in assay [4] is -0.473 (inactive). Also, the NADPH fluorescence slope in assay [5] is -1.3e-05 (inactive). Moreover, the slope in assay [6] was 0.00613 (inactive).

Regarding `CCOCC(=O)Nc1ccc(S(=O)(=O)N2CCOCC2)cc1`, the cell count in assay [1] was determined as 283. The inhibition in assay [1] was -3.2% (inactive); in assay [3], -6.7% (inactive); in assay [7], 12% (inactive); in assay [8], 19.7% (inactive). Moreover, the inhibition of aggregation in assay [2] is 16.5% (inactive). In addition, the nuclei count amounted to 89.1% in assay [2] and 73.9% in assay [3]. Moreover, the fluorescence slope in assay [4] is -0.418 (inactive). In addition, in assay [5], the NADPH fluorescence slope was 5.9e-06 (inactive). Moreover, the slope in assay [6] was 0.00604 (inactive).

In the case of `CCC(=O)c1cc(F)c(N2CCN(C(=O)c3ccco3)CC2)cc1C`, the cell count in assay [1] was 611. The inhibition was -1.3% (inactive) in assay [1], -10.1% (inactive) in assay [3], 1.51% (inactive) in assay [7] and -21.1% (inactive) in assay [8]. Also, in assay [2], the inhibition of aggregation was -12.2% (inactive). For the same compound, the values for the nuclei count in assay [2] and in assay [3] were 128% and 104%, respectively. Besides, the fluorescence slope in assay [4] is -0.519 (inactive). The NADPH fluorescence slope in assay [5] was -4.1e-05 (inactive). Also, the slope in assay [6] is 0.00579 (inactive).
